We go through seven molecules from PubChem BioAssay (Tox21).

Assay [1] in a line: Nuclear factor erythroid 2-related factor 2/antioxidant responsive element (Nrf2/ARE) small molecule agonists: qHTS cell viability counter screen in human keratinocytes (AID 1919968; active = well fitted cell-killing curve with a large enough effect in the repeat runs; also: nearly all actives have a fitted effect of over 55% in size). A digest of the protocol: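 Cells of the KeratinoSens line were plated at 1,500 per well and left for 5 h before compound transfer from DMSO stocks. After a 23 h incubation (37 C, 5% CO2), CellTiter-Fluor was added. Signal was taken as fluorescence intensity 1 h later.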

Assay [2] can be described thus: Nuclear factor erythroid 2-related factor 2/antioxidant responsive element (Nrf2/ARE) small molecule agonists: luciferase reporter gene qHTS assay in human keratinocytes (AID 1919969). Also: nearly all actives have a fitted effect of over 35% in size. Also: potency is read from the fitted curve at half-maximal effect.
Assay [3] can be described thus: G protein-coupled receptor (GPCR) small molecule agonists, calcium flux assay: HEK293 wild type cell line counter screen (AID 1920065). The method, boiled down:
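Tox21 10K compounds, 15 concentrations each in triplicate, pin-transferred in DMSO onto dye-loaded cells; kinetic read at 480/540 nm for 3 min, 1 s intervals.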
For orientation: A change in cytosolic calcium serves as a functional read-out for many receptors and channels.

The nature of assay [4]: p53 small molecule agonists, cell-based qHTS assay with human liver microsomes (AID 1963577).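 Also: p53 response element beta-lactamase reporter cells with liver microsomes plus NADPH.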 The method, boiled down: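 16 h, 37 C exposure of p53RE-bla cells to compounds with human liver microsomes and NADPH (0.5 mg/mL final each); detection via LiveBLAzer mixture, 2 h dark at room temperature.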
(In general: In qHTS, concentration-response curves come from the screen itself.)

Assay [5] is described as follows: p53 small molecule agonists, cell-based qHTS assay with rat liver microsomes (AID 1963578). The method, boiled down:
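With rat liver microsomes and NADPH present (0.5 mg/mL final each), p53RE-bla cells are treated with compound for 16 h at 37 C. LiveBLAzer detection mixture is then applied for 2 h at room temperature in the dark.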

The nature of assay [6]: p53 small molecule agonists, cell-based qHTS assay with human liver microsomes: qHTS cell viability counter screen (AID 1963579). Also: nearly all actives have a fitted effect of over 45% in size. The method, boiled down:
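In this multiplexed counter screen, the reporter plates were subsequently treated with CellTiter-Glo so that cell viability, reflected by luminescence, could be recorded for p53RE-bla cells dosed 16 h with compounds under microsomal activation (HLM and NADPH).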

Assay [7] in a line: p53 small molecule agonists, cell-based qHTS assay with rat liver microsomes: qHTS cell viability counter screen (AID 1963580). Also: nearly all actives have a fitted effect of over 45% in size. The method, boiled down:
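Cytotoxicity counter screen: intracellular ATP read by CellTiter-Glo luminescence in the p53 reporter wells. HCT-116 p53RE-bla cells were treated for 16 h at 37 C alongside rat liver microsomes and NADPH, each 0.5 mg/mL final.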

Assay [8] in a line: p53 small molecule agonists, cell-based qHTS assay: qHTS cell viability counter screen (AID 1963581). Also: nearly all actives have a fitted effect of over 45% in size. A digest of the protocol:
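ATP content measured by luminescence in HCT-116 p53RE-bla cells treated 16 h at 37 C, same wells as the reporter screen.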

The target of assay [9] is 5-hydroxytryptamine receptor 2A (Homo sapiens) (UniProt P28223). Briefly: 5-hydroxytryptamine receptor 2A (HTR2A) small molecule antagonists, cell-based qHTS assay (AID 1963586). Also: nearly all actives have a fitted effect of over 45% in size. A digest of the protocol: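 CHO cells stably expressing human HTR2A were plated for 18 h at 37 C, then loaded with calcium dye for 1 h. Compounds were preincubated 5 min at room temperature before DOI (4 nM solution) was added. Kinetic fluorescence was read for 3 min.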

Assay [10] has the same target. Briefly: 5-hydroxytryptamine receptor 2A (HTR2A) small molecule agonists, cell-based qHTS assay (AID 1963587). Also: nearly all actives have a fitted effect of over 30% in size. A digest of the protocol: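 Kinetic calcium-flux fluorescence (2 min, 1 sec intervals) after compound addition in agonist mode. HTR2A-CHO cells were cultured 18 h, then dye-loaded 1 h at 37 C.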
In assay [11] the target is Muscarinic acetylcholine receptor M1 (Homo sapiens) (UniProt P11229). Briefly: Cholinergic receptor muscarinic 1 (CHRM1) small molecule antagonists, cell-based qHTS assay (AID 1963588). Also: nearly all actives have a fitted effect of over 40% in size. A digest of the protocol:
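Compounds were tested at 15 concentrations in three independent runs. Dye-loaded CHRM1-CHO cells were exposed 5 min at room temperature before stimulation by acetylcholine added at 50nM. Intracellular calcium was read kinetically on FDSS for 3 min.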

For assay [12] the target is unchanged. As to the kind of experiment: Cholinergic receptor muscarinic 1 (CHRM1) small molecule agonists, cell-based qHTS assay (AID 1963589). Also: nearly all actives have a fitted effect of over 35% in size. A digest of the protocol:
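Homogeneous fluorescence calcium flux, agonist mode. Human M1-expressing CHO cells; compound dosed at 15 concentrations, three independent runs; signal sampled every 1 sec.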

A short description of assay [13]: cAMP Responsive Elements (CRE) small molecule antagonists, cell-based qHTS assay (AID 1963591; active = well fitted inhibition curve with a large enough effect in the signal ratio in the repeat runs, not every such curve was filed as active; the % refers to the signal ratio). The method, boiled down:
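First, CRE-bla HEK293T cells settled 18 h at 37 C. Next, compound and 0.25 uM final NKH477 were applied for 3 h. Last, LiveBLAzer B/G substrate was loaded for 2 h at room temperature.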

Assay [14] addresses D(2) dopamine receptor (Homo sapiens) (UniProt P14416). Briefly: Dopamine D2 receptor (DRD2) small molecule agonists, cell-based qHTS assay (AID 1963594). Also: nearly all actives have a fitted effect of over 35% in size. A digest of the protocol:
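cAMP accumulation in DRD2-HEK293 cells measured by HTRF after 1 h detection; compounds added 10 min before NKH477 (200nM […]) forskolin-analogue stimulation, 30 min at room temperature, with Ro20-1724 present at 0.1 mM final.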

Assay [15] has the same target. Briefly: Dopamine D2 receptor (DRD2) small molecule antagonists, cell-based qHTS assay (AID 1963595; active = well fitted inhibition curve with a large enough effect in the signal ratio in the repeat runs, with a control signal flat; the % refers to the signal ratio). The method, boiled down:
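Antagonist mode in DRD2-HEK293 cells: after compound addition with 0.1 mM Ro20-1724, cells received quinpirole (12 nM) and NKH477 (200 nM) for 30 min at room temperature; HTRF cAMP read after 1 h detection.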

Assay [16] in a line: p53 small molecule agonists, cell-based qHTS assay (AID 1963582; active = well fitted activation curve with a large enough effect in the signal ratio in the repeat runs, not every such curve was filed as active; the % refers to the signal ratio). A digest of the protocol:
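16 h compound exposure (37 C) of p53 response element–bla cells, preceded by 5 h recovery at 37 C/5% CO2; read-out via LiveBLAzer B/G FRET substrate, 2 h RT, fluorescence intensity.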

The target in assay [17] is Beta-2 adrenergic receptor (Homo sapiens) (UniProt P07550). Briefly: Adrenergic beta2 receptor (ADRB2) small molecule antagonists, cell-based qHTS assay (AID 1963592). Also: series mostly up to about 92 µM; nearly all actives have a fitted effect of over 50% in size. The method, boiled down:
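Assay format: CHO-ADRB2 cells, 18-20hr seeding at 37C/5% CO2, then compound plus 1nM isoproterenol agonist mix for 0.5hr RT. Homogeneous time-resolved fluorescence cAMP detection after 1hr, expressed as 665/615 nm ratio.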

The nature of assay [18]: cAMP Responsive Elements (CRE) small molecule agonists, cell-based qHTS assay (AID 1963590). A digest of the protocol:
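HEK 293T cells stably bearing CRE-bla were plated at 2,000 cells per well and rested 18 h. Compounds, positive controls or DMSO were added for 3 h at 37 C. LiveBLAzer B/G substrate was then loaded for 2 h at room temperature.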

The target in assay [19] is Beta-2 adrenergic receptor (Homo sapiens) (UniProt P07550). As to the kind of experiment: Adrenergic beta2 receptor (ADRB2) small molecule agonists, cell-based qHTS assay (AID 1963593). Also: potency is read from the fitted curve at half-maximal effect.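 As to activation: CHO cells stably overexpressing human ADRB2.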 A digest of the protocol:
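CHO cells stably over-expressing ADRB2 were plated overnight at 37C, then dosed with compounds plus a stimulation mix containing 100uM IBMX and 25uM Ro-20-1724 for 0.5hr at room temperature. cAMP was measured by HTRF competition, 1hr.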

Records with an inconclusive call do not appear. A structure can be active in one record and inactive in another. Calls of active or inactive are those of the source. Unless noted, calls follow the shape of the full dose curve.

Muscarinic acetylcholine receptor M1 (Homo sapiens), sequence (P11229 whole entry, looked up): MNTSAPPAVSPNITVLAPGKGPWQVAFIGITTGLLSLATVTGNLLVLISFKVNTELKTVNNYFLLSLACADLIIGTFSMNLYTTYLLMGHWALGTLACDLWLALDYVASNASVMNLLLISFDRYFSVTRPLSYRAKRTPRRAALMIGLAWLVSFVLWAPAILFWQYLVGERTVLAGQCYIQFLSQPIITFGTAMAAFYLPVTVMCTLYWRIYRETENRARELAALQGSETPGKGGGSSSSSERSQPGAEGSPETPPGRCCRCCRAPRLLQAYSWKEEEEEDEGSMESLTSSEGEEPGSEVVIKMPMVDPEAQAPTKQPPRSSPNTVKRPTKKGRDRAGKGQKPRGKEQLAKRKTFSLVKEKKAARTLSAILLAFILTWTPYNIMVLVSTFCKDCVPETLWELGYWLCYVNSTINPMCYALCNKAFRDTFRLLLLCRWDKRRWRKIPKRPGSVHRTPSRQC
Beta-2 adrenergic receptor (Homo sapiens), sequence (P07550 whole entry, looked up): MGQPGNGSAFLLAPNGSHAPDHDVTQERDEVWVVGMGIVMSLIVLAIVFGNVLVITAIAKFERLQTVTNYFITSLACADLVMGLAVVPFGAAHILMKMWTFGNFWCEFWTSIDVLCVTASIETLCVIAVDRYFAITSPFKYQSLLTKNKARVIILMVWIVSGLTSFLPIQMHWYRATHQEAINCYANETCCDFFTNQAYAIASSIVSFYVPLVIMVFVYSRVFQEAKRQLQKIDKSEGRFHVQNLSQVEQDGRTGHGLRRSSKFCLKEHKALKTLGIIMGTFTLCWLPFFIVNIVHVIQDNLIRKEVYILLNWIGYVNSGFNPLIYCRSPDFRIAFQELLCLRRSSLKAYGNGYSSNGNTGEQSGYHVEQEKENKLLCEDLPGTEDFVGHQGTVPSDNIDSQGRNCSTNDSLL
D(2) dopamine receptor (Homo sapiens), sequence (P14416 whole entry, looked up): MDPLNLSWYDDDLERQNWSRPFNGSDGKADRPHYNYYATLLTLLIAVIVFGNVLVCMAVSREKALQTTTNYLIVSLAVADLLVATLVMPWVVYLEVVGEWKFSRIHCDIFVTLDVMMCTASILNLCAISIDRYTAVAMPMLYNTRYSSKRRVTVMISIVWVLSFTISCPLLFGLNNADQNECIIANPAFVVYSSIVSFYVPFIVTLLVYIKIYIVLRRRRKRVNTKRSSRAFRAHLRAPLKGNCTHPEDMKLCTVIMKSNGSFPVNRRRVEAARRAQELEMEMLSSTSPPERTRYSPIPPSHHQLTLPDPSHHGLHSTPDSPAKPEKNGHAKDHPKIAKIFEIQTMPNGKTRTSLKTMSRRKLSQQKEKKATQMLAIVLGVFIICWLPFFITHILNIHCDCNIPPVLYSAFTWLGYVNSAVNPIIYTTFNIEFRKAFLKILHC
5-hydroxytryptamine receptor 2A (Homo sapiens), sequence (P28223 whole entry, looked up): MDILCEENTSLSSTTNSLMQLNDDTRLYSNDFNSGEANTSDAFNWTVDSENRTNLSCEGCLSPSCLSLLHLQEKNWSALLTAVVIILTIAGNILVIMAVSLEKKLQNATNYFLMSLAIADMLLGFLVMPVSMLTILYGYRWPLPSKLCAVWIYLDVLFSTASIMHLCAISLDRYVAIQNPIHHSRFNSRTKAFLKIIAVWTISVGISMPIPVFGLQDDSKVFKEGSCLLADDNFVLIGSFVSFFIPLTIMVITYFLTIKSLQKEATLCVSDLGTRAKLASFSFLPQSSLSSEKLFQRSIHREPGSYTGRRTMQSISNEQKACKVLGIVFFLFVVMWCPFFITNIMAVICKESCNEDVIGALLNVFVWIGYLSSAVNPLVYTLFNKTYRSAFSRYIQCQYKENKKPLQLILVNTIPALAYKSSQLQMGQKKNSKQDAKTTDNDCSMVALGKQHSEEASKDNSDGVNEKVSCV

As to `O=C(c1ccc(O)cc1O)c1ccc(O)cc1O`, the Potency result in assay [1], in assay [2], in [3], in [4], in assay [5] and in assay [6] was “inactive” each time. For the same molecule, the Potency entry in assay [7], in assay [8], in [9], in assay [10], in [11] and in assay [12] was “inactive” throughout. The Potency result in [13], in assay [14] and in assay [15] was “inactive” in each case.

For the molecule `CC#N`, the Potency entry in assay [1], in assay [2], in [3], in [4], in [6] and in assay [7] was “inactive” in each case. Further, the Potency result in assay [8], in assay [16], in assay [9], in [10], in [11] and in assay [12] was “inactive” each time. In addition, the Potency entry in [13], in assay [17], in assay [14] and in assay [15] was “inactive” each time.

`CNCCS(=O)(=O)O`: the Potency entry in assay [1], in assay [2], in assay [3], in assay [4], in assay [5] and in [6] was “inactive” throughout. Further, the Potency result in [7], in assay [8], in assay [9], in assay [11], in assay [12] and in [18] was “inactive” throughout. Moreover, the Potency result in assay [13], in [17], in assay [19], in [14] and in assay [15] was “inactive” in each case.

Regarding `COC(OC)OC`, the Potency result in assay [1], in [2], in [3], in [5], in assay [6] and in assay [7] was “inactive” each time. The Potency entry in assay [8], in assay [16], in [9], in [10], in [12] and in assay [18] was “inactive” in each case. Besides, the Potency entry in assay [13], in assay [17], in assay [14] and in assay [15] was “inactive” each time.

For the molecule `COC(=O)C1=C(C)NC(C)=C(C(=O)OCC(C)C)C1c1ccccc1[N+](=O)[O-]` (centres undefined), the Potency result in [1], in assay [3], in assay [4], in assay [5], in assay [6] and in assay [7] was “inactive” each time. Also, the Potency result in [8], in assay [16], in assay [13], in assay [17] and in assay [14] was “inactive” in each case. The Potency in assay [2] is 24.3 µM (active) and inactive; in assay [19] it was 11.9 µM (active).

For the molecule `CC(C)(C)C1CCCCC1O` (centres undefined), the Potency result in assay [1], in assay [2], in assay [3], in assay [4], in [5] and in assay [7] was “inactive” in each case. Moreover, the Potency result in assay [8], in [9], in [10], in [11], in assay [12] and in assay [18] was “inactive” each time. The Potency result in assay [13], in [17] and in assay [15] was “inactive” throughout.

As for `c1coc(CNc2ncnc3nc[nH]c23)c1`, the Potency entry in assay [1], in assay [2], in [3], in assay [4], in assay [5] and in assay [6] was “inactive” in each case. Further, the Potency result in [7], in assay [16], in assay [9], in assay [10], in assay [11] and in [12] was “inactive” throughout. Besides, the Potency result in assay [13], in assay [17], in assay [19], in assay [14] and in assay [15] was “inactive” in each case.
